Laboratory results taken from PubChem BioAssay (NCATS).
Inconclusive results are not listed. Entries that show only a call come without a potency. Some structures have more than one record in an assay (separate samples or runs), and their calls can disagree. Activity calls are given as the source filed them. Unless noted, calls follow the shape of the dose curve; as a rule, active = well fitted curve in the direction sought with a large enough effect; inconclusive = small, poorly fitted or top-dose-only effect, or another doubt; inactive = no such curve, though single readings can be large; an effect the other way counts as inactive or inconclusive.

Key:
[1] = target: Ferritin light chain (Equus caballus) (UniProt P02791); test: qHTS Validation Assay for Identification of Novel General Anesthetics (AID 2323)
Sequence of Ferritin light chain (Equus caballus) (P02791 2-175 limits assumed): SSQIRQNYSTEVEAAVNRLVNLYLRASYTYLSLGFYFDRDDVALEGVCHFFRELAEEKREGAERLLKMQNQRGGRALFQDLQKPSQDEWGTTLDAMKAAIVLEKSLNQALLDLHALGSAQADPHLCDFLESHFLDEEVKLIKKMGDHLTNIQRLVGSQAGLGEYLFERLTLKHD
Summary of the method: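 Fluorescence at 535 nm (excitation 380 nm) reported loss of 1-AMA binding to horse-spleen apoferritin (10 uM) in PBS with 50% saturated 1-aminoanthracene, after 10 min room-temperature incubation with compound; values from Hill fits of normalized response.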

[2] = target: ATP-dependent DNA helicase Q1 (Homo sapiens) (UniProt P46063); test: qHTS Validation Assay for Inhibitors of RecQ-Like Dna Helicase 1 (RECQ1) (AID 2353)
Sequence of ATP-dependent DNA helicase Q1 (Homo sapiens) (P46063 whole entry, looked up): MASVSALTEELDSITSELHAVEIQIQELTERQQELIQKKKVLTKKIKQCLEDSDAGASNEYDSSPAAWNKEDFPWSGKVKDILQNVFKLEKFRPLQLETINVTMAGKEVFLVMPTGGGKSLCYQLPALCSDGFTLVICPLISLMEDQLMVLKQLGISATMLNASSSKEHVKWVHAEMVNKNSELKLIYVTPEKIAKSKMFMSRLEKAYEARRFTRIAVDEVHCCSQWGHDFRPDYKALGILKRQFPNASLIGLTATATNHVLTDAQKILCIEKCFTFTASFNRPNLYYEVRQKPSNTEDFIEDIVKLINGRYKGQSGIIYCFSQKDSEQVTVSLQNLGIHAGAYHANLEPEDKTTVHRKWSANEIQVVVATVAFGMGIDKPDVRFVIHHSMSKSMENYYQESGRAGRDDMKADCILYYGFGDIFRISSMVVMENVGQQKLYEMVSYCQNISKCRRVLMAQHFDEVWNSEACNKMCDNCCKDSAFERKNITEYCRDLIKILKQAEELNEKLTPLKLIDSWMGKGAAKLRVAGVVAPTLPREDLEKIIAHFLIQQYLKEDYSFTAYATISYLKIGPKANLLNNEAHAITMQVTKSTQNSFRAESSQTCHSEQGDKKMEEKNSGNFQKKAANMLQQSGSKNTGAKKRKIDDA
Summary of the method: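 50 nM RECQ1T1 preincubated 15 min with compound in Tris pH 8.0 buffer with MgCl2, DTT, Tween-20 and 2.5 ug/ml poly(dI-dC); started with 200 nM TAMRA/BHQ-2 forked duplex and 2 mM ATP. Unwinding read as fluorescence (525/598 nm), two reads 2 h apart.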

[3] = target: RecQ-like DNA helicase BLM (Homo sapiens) (UniProt P54132); test: qHTS Validation Assay for Inhibitors of Bloom's syndrome helicase (BLM) (AID 2364)
Summary of the method: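 Forked 20-bp duplex substrate (200 nM, TAMRA/BHQ-2) plus 2 mM ATP added after 15 min compound preincubation with 50 nM enzyme, pH 8.0, poly(dI-dC) 2.5 ug/ml. Strand separation followed by fluorescence (525/598 nm) over 2 h, normalized to enzyme-free and DMSO controls.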

[4] = Cytometric Cell-Based qHTS for Inhibitors of the mTORC1 Signaling Pathway in MEF (Tsc2-/-, p53-/-) Cells (AID 2660);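 also: Tsc2 and p53 null MEFs carrying empty vector with compound for 24 h; percent of cells above a phospho-rpS6 to PI ratio cutoff in each well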
Summary of the method: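 Immunofluorescence qHTS of rpS6 Ser235/236 phosphorylation: MEFs (Tsc2-/-, p53-/-) treated 24 h, 37 C, in DMEM + 10% FBS. Alexa-488 signal normalized to PI count, referenced to rapamycin (7.5 nM) and DMSO; PI cell number recorded for viability.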

[5] = High Content Imaging Cell-Based qHTS for Inhibitors of the mTORC1 Signaling Pathway in MEF (Tsc2-/-, p53-/-) Cells (AID 2666); settings: at 38.3 µM (top of the series);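 also: percent of cells scored positive for phospho-rpS6 Ser235/236 immunostaining by imaging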
Summary of the method: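 Cells were plated, dosed with compound after 24 hrs, and incubated another 24 hrs at 37 degree Celsius. Fixed cells were immunostained for phospho-rpS6 Ser235/236 and counterstained, and the normalized signal was scored as % active cells against rapamycin and DMSO controls.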

[6] = High Content Imaging Cell-Based qHTS for Inhibitors of the mTORC1 Signaling Pathway in MEF Cells (AID 2667); also: potency is read from the fitted curve at half-maximal effect
Summary of the method: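 Immunofluorescence for rpS6 phosphorylation in MEFs of Tsc2-/-, p53-/- background rescued with WT Tsc2. Compound exposure lasted 24 hrs. Inhibition was scored against rapamycin-treated control wells.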

[7] = Validation screen for small molecules that induce DNA re-replication in MCF 10A normal breast cells (AID 463097); also: nearly all actives have a fitted effect of over 60% in size
Summary of the method: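 Image-based qHTS: normal breast cells are incubated with compound for 48 hr, stained with Hoechst, and scanned for total nuclear fluorescence. Compounds raising the fraction of nuclei with elevated DNA content count as re-replication inducers.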

[8] = target: Ubiquitin carboxyl-terminal hydrolase 2 (Homo sapiens) (UniProt O75604); test: qHTS Validation Assay for Inhibitors of Ubiquitin-specific Protease USP2a Using CHOP2 as the Reporter (AID 463106)
Sequence of Ubiquitin carboxyl-terminal hydrolase 2 (Homo sapiens) (O75604 whole entry, looked up): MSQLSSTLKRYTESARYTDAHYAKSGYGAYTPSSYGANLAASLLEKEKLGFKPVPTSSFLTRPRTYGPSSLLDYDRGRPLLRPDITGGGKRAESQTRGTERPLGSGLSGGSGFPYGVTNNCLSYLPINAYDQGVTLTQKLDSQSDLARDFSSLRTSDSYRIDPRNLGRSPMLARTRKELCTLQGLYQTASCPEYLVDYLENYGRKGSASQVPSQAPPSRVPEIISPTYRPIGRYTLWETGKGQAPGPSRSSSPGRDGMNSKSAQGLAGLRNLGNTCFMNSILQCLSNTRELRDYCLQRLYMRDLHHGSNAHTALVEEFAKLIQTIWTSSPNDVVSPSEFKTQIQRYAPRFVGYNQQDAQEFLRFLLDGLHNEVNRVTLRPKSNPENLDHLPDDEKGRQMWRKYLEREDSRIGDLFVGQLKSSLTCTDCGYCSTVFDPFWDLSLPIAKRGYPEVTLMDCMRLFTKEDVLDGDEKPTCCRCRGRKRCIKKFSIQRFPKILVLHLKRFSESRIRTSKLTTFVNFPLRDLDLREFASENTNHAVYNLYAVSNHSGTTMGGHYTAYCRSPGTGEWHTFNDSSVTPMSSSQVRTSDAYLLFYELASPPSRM
Summary of the method: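 10nM USP2 core + cpd, 30min RT; add 25nM Ub-CHOP2/25nM substrate; 60min RT; FI 485/531nm. Buffer Tris pH 8.0, CaCl2, BME, CHAPS. Norm. to NEM = 100% inhibition; time-zero read flags fluorescent artifacts.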

[9] = target: Tumor susceptibility gene 101 protein (Homo sapiens) (UniProt Q99816); test: qHTS Validation Assay for Iinhibitors of HIV-1 Budding by Blocking the Interaction of PTAP/TSG101 (AID 485342; calls by dose curve)
Sequence of Tumor susceptibility gene 101 protein (Homo sapiens) (Q99816 whole entry, looked up, the tested form may be a part): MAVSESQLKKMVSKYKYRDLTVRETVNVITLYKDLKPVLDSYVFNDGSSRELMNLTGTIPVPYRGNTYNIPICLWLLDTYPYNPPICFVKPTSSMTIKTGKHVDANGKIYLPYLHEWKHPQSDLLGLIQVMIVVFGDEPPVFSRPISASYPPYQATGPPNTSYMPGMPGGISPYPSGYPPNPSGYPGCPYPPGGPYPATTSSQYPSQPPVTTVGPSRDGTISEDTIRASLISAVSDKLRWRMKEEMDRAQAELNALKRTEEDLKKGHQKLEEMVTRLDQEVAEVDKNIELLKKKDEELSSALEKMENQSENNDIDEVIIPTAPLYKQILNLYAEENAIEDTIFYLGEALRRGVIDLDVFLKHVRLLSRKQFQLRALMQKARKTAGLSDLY
Summary of the method: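 Binding of a FITC-tagged PTAP-motif peptide (50 nM) to the Tsg101 binding domain (10 uM) is monitored by fluorescence polarization. Compounds are pin-delivered before peptide addition, and incubation runs 20 min at room temperature.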

[10] = qHTS Validation Assay to Find Inhibitors of Chronic Active B-Cell Receptor Signaling (AID 485345; active = well fitted curve in the direction sought with a large enough effect in the main read-out, with a control signal flat, not every such curve was filed as active)
Summary of the method: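 Read-out: ratio of filter-corrected green (IkappaBalpha fusion) to red (native) luciferase signal in doxycycline-induced TMD8 cells after 4 h at 37C. Titration spanned 46 uM–3 nM; Data were normalised to basal cells and 10 uM MG-132 wells.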

[11] = target: Beta-2 adrenergic receptor (Homo sapiens) (UniProt P07550); test: qHTS validation assay of beta-arrestin-biased ligands of beta2-adrenergic receptor (AID 485366)
Sequence of Beta-2 adrenergic receptor (Homo sapiens) (P07550 whole entry, looked up): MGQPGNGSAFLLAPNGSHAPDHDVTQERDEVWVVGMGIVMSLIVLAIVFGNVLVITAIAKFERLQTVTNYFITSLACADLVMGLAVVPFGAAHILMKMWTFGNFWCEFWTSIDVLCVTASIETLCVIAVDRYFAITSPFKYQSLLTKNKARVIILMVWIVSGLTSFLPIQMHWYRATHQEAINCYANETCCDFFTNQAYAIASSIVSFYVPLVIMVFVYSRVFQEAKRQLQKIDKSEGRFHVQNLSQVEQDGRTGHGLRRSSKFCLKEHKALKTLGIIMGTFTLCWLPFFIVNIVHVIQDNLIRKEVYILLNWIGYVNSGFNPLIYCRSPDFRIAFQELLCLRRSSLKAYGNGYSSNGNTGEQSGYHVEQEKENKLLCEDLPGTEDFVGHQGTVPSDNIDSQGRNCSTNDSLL
Summary of the method: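 Arrestin-recruitment (Tango) reporter: ligand-bound beta2-AR recruits beta-arrestin, releasing tTA, which upregulates luciferase. Titrations of up to 46 microM incubated 18 hr at 37 degrees C before luminescent readout.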

[12] = target: ATP-dependent 6-phosphofructokinase (Trypanosoma brucei brucei) (UniProt O15648); test: qHTS Validation Assay to Find Inhibitors of T. brucei phosphofructokinase (AID 485368)
Sequence of ATP-dependent 6-phosphofructokinase (Trypanosoma brucei brucei) (O15648 whole entry, looked up): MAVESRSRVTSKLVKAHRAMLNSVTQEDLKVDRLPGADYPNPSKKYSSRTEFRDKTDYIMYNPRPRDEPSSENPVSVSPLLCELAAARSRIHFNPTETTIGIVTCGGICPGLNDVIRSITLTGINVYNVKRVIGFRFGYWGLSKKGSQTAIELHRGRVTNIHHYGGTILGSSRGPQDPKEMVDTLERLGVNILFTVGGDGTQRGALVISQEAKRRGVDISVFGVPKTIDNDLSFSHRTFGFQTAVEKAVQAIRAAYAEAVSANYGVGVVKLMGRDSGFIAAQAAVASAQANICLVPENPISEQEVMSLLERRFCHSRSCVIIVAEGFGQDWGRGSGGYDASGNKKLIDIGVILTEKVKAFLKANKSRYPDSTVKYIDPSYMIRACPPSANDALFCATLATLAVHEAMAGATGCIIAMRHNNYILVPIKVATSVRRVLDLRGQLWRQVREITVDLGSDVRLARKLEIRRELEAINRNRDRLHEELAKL
Summary of the method: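 Steps: substrate mix (0.5 mM F6P, 0.1 mM ATP, MgCl2, TEA pH 8.0); compound; 1.25 nM T. brucei PFK; 45 min RT; ATP depletion 10 min; ADP-to-ATP detection 10 min; luminescence read; curve fitting and classification.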

[13] = Quantitative high throughput screen for delayed death inhibitors of the malarial parasite plastid, 96 hour incubation (AID 488745); also: nearly all actives have a fitted effect of over 70% in size; also: potency is read from the fitted curve at half-maximal effect
Summary of the method: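 Luciferase-expressing P. falciparum in erythrocytes (2% hematocrit, 0.1% parasitemia) incubated with compound for 96 h at 37 C, 5% CO2, in RPMI 1640 with 0.5% Albumax. Growth inhibition read as decreased luminescence.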

[14] = target: Thioredoxin reductase 1, cytoplasmic (Rattus norvegicus) (UniProt O89049); test: qHTS Assay for Substrates of Mammalian Selenoprotein Thioredoxin Reductase 1 (TrxR1) (AID 488772);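 also: NADPH fluorescence in the first read after selenite addition and not the 8 min delta; a drop in NADPH fluorescence below the no-compound background marks a TrxR1 substrate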
Sequence of Thioredoxin reductase 1, cytoplasmic (Rattus norvegicus) (O89049 whole entry, looked up): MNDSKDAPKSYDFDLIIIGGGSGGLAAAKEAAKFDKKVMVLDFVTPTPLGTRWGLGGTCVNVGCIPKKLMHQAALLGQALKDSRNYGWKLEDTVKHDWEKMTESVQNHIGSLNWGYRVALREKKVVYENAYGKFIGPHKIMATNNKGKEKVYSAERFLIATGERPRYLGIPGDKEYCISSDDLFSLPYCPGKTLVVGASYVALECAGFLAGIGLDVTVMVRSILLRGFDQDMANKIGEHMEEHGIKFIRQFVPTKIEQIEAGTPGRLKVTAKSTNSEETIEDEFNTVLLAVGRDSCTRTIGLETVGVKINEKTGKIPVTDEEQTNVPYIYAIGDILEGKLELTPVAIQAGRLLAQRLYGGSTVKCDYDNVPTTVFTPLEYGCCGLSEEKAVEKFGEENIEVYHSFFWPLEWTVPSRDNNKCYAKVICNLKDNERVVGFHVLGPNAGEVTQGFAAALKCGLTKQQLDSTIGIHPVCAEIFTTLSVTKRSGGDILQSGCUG
Summary of the method: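 Quantitative HTS in Tris-HCl buffer at pH 7.5 with EDTA and Tween-20, using rat TrxR1, 400 uM NADPH and 400 uM selenite (final). A fall in initial NADPH fluorescence relative to background marked substrate behaviour.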

[15] = target: Thioredoxin reductase 1, cytoplasmic (Rattus norvegicus) (UniProt O89049); test: qHTS Assay for Inhibitors of Mammalian Selenoprotein Thioredoxin Reductase 1 (TrxR1) (AID 488773);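 also: drop in NADPH fluorescence over an 8 min run after selenite addition; nearly all actives have a fitted effect of over 40% in size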
Summary of the method: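 Steps: enzyme (90 nM) plus NADPH (400 uM final), 5 min at ~22 deg C; compound added, 15 min; selenite (400 uM final) added; fluorescence followed for 8 min. Concentration-response curves derived from the normalized delta values.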

[16] = target: Flap endonuclease 1 (Homo sapiens) (UniProt P39748); test: qHTS Validation Assay for the Inhibitors of Human Flap endonuclease 1 (FEN1) (AID 488816)
Sequence of Flap endonuclease 1 (Homo sapiens) (P39748 whole entry, looked up): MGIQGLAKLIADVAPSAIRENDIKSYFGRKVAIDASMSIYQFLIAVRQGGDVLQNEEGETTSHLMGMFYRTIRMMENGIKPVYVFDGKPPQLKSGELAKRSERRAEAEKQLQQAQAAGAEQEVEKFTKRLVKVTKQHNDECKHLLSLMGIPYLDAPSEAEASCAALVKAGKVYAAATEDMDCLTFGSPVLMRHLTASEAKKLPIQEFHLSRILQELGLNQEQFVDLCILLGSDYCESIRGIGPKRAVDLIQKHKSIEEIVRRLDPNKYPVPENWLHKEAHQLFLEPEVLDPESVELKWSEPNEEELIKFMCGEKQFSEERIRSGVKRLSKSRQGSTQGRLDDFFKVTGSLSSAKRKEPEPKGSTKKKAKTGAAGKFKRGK
Summary of the method: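 Readings taken at 0 and 15 min after starting the reaction with 50 nM (final) substrate supplied the signal. Compounds had first sat with 10 nM FEN1 reagent for 15 min at room temperature. Values come from Hill-equation concentration-response fits.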

[17] = target: M-phase phosphoprotein 8 (Homo sapiens) (UniProt Q99549); test: qHTS Validation Assay for Inhibitors for MPP8 Chromodomain Interactions with Methylated Histone Tails (AID 488949); also: nearly all actives have a fitted effect of over 55% in size; also: potency is read from the fitted curve at half-maximal effect
Summary of the method: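 50 nM MPP8 + 50 nM b-H3K9me3 peptide, PBS pH 7.4/0.01% Tween-20, 30 min RT; + cpd 30 min RT; + AlphaScreen donor/Ni-chelate acceptor beads 10 ug/mL final, 30 min dark; luminescence read.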

[18] = target: Methanococcus maripaludis chaperonin (MmCpn) (UniProt Q6LX38); test: High-Throughput Screening for Modulators of Cytosolic Chaperonin Activity: MmCpn Primary Screen (AID 488978);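 also: 50 nM MmCpn enzyme hydrolysing 30 µM ATP at 37 °C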
Sequence of Methanococcus maripaludis chaperonin (MmCpn) (Q6LX38 1-543): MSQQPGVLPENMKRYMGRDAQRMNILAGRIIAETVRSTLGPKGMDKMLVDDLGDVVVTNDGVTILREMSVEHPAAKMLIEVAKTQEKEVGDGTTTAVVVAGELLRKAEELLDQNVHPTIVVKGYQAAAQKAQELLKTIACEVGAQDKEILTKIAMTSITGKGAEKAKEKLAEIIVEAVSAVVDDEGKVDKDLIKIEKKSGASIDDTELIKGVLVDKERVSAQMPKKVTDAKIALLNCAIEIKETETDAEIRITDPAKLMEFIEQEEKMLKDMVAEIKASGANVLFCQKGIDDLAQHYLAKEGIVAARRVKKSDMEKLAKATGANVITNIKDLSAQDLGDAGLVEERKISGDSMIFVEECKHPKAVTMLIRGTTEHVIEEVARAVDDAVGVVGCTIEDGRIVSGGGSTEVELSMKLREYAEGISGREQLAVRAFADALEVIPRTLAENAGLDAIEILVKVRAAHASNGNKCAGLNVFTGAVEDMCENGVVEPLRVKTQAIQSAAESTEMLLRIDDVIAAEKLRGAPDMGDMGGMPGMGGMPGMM
Summary of the method: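 Steps: chaperonin 50 nM final; add compound, 5 min RT; start with ATP, 30 uM final; hold 10 min at 37C; add ADP Transcreener HTRF reagent, 5 min; read ex 320, em 590 and 665 nm.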

[19] = target: Transient receptor potential cation channel subfamily V member 1 (Homo sapiens) (UniProt Q8NER1); test: HTS Assay for Compounds that Act as Enhancers of the Vanilloid Receptor 1 (AID 488979)
Sequence of Transient receptor potential cation channel subfamily V member 1 (Homo sapiens) (Q8NER1 whole entry, looked up): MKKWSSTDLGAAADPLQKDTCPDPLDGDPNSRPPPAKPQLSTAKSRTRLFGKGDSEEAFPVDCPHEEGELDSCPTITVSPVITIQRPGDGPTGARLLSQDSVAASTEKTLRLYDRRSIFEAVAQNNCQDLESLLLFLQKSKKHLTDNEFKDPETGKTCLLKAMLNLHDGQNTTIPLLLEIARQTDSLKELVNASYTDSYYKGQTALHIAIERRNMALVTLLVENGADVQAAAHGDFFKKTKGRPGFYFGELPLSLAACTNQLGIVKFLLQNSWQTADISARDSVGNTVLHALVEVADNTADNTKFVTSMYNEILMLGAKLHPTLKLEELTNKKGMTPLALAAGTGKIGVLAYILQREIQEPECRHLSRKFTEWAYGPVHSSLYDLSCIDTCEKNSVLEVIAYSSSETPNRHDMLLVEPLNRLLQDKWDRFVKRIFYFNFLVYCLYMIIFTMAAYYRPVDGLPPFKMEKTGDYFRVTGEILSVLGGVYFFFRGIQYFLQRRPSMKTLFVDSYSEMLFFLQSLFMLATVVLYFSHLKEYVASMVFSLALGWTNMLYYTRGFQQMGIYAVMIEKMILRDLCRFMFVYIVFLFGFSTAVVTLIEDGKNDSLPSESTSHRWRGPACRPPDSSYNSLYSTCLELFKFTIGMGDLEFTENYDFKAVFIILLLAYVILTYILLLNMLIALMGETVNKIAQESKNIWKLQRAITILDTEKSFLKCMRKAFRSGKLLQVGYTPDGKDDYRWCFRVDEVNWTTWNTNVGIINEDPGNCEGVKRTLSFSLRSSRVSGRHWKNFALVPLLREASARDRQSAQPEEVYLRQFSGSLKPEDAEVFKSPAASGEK
Summary of the method: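 Calcium influx kinetics via Fluo-8 (480/520 nm) in TRPV1-expressing cells, 2000/well cultured overnight at 35.5C. Compound-alone read 3 min (agonist phase), followed by EC20 capsaicin challenge for 2 min (enhancer phase).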

[20] = target: Chromobox protein homolog 1 (Homo sapiens) (UniProt P83916); test: qHTS Validation Assay for Inhibitors of HP1-beta Chromodomain Interactions with Methylated Histone Tails (AID 488953); also: nearly all actives have a fitted effect of over 50% in size; also: potency is read from the fitted curve at half-maximal effect
Summary of the method: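 HP1-beta (50 nM) preformed 30 min with biotinylated H3(1-18)K9me3 peptide (50 nM) in PBS pH 7.4, 0.01% Tween-20. Compounds added for 30 min at room temperature. Complex disruption read by AlphaScreen with streptavidin donor/nickel chelate acceptor beads (10 ug/mL each).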

O=C1CCC(c2ccc(-n3ccnc3)cc2)=NN1
outcome [1]: inactive
outcome [2]: inactive
outcome [3]: inactive
outcome [4]: inactive
outcome [5]: inactive
Potency [6]: inactive
outcome [7]: inactive
outcome [8]: inactive
outcome [9]: inactive
outcome [10]: inactive
outcome [11]: inactive
Potency [12]: inactive
Potency [13]: inactive
outcome [14]: inactive
outcome [15]: inactive
outcome [16]: inactive
Potency [17]: inactive
outcome [18]: inactive
outcome [19]: inactive

COc1cc(NS(C)(=O)=O)ccc1Nc1c2ccccc2nc2ccccc12
outcome [1]: inactive
outcome [5]: inactive
Potency [6]: 3.69 µM (active)
outcome [8]: inactive
outcome [9]: inactive
outcome [11]: inactive
Potency [12]: inactive
Potency [13]: 1.17 µM (active)
outcome [14]: inactive
outcome [15]: inactive
outcome [16]: inactive
Potency [17]: 39.8 µM (active) and inactive
Potency [20]: 79.4 µM (active)
outcome [18]: inactive
outcome [19]: inactive

COc1cc2c(cc1O)CC[C@@H]1[C@@H]2CC[C@]2(C)[C@@H](O)CC[C@@H]12
outcome [4]: inactive
outcome [5]: inactive
Potency [6]: inactive
outcome [8]: inactive
outcome [9]: inactive
outcome [11]: inactive
outcome [14]: inactive
outcome [15]: inactive
outcome [16]: inactive
Potency [17]: inactive
outcome [18]: inactive

O=C(O)c1cc2cc(Cc3cccnc3)ccc2o1
outcome [1]: inactive
outcome [2]: inactive
outcome [4]: inactive
outcome [5]: inactive
Potency [6]: inactive
outcome [7]: inactive
outcome [8]: inactive
outcome [9]: inactive
outcome [10]: inactive
outcome [11]: inactive
Potency [12]: inactive
Potency [13]: inactive
outcome [14]: inactive
outcome [15]: inactive
outcome [16]: inactive
Potency [17]: inactive
Potency [20]: inactive
outcome [18]: inactive
outcome [19]: inactive

CC(CCc1ccccc1)NCC(O)c1ccc(O)c(C(N)=O)c1 (stereo not given)
outcome [1]: inactive
outcome [2]: inactive
outcome [3]: inactive
outcome [4]: inactive
outcome [5]: inactive
Potency [6]: inactive
outcome [7]: inactive
outcome [8]: inactive
outcome [9]: inactive
outcome [10]: inactive
Potency [12]: inactive
outcome [14]: inactive
outcome [15]: inactive
outcome [16]: inactive
Potency [17]: inactive
Potency [20]: inactive
outcome [18]: inactive
outcome [19]: inactive

C[C@@H]1C(=O)NC2=Nc3cccc(Cl)c3CN21
outcome [1]: inactive
outcome [2]: inactive
outcome [4]: inactive
outcome [5]: inactive
Potency [6]: inactive
outcome [7]: inactive
outcome [8]: inactive
outcome [9]: inactive
outcome [10]: inactive
outcome [11]: inactive
Potency [13]: inactive
outcome [14]: inactive
outcome [15]: inactive
outcome [16]: inactive
Potency [17]: inactive
Potency [20]: inactive
outcome [18]: inactive
outcome [19]: inactive
